Data: PubChem BioAssay AID1159580 (chemical genetic matrix, 2015)
The whole screen tested about 5,500 compounds, of which about 2,000 (36%) were called active. About 18% were inconclusive and are not listed. Cut-off read from the data, not from the text of the source: active = normalized growth mostly below about 0.91 (no sharp cut-off); inconclusive = no clear call, values can overlap the other calls; inactive = mostly above about 0.92. This is one part of the list.

Assay: chemical genetic growth profiling, strain panel (AID 1159580);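 note: tested at 20 µM; growth read once vehicle control cultures reached saturation at 30 °C; 1 = growth at the plate median or of vehicle wells; lower values mean less growth of the strain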
Conditions: S. cerevisiae deletion strains, growth OD

Measured: normalized growth

COC(=O)[C@@H]1OC(=O)C2OC23[C@@]1(C)CCC1[C@]2(C)C(C[C@H](O)[C@]13C)C(C)(C)[C@H](OC(C)=O)C[C@@H]2OC(C)=O (some centres not stated)
inactive: locus YAL021C, strain ccr4, active compounds read low 1.01 | locus YAL026C, strain drs2, active compounds read low 1.01 | locus YAL030W, strain snc1, active compounds read low 1.01 | locus YBL061C, strain skt5, active compounds read low 1.01 | locus YBR009C, strain hhf1, active compounds read low 1.03 | locus YBR021W, strain FUR4, active compounds read low 1.01 | locus YBR023C, strain chs3, active compounds read low 1.02 | locus YBR171W, strain sec66, active compounds read low 1.02 | locus YBR229C, strain ROT2, active compounds read low 1.01 | locus YBR231C, strain swc5, active compounds read low 1.01 | locus YBR279W, strain paf1, active compounds read low 1.02 | locus YCL011C, strain gbp2, active compounds read low 1 | locus YCL016C, strain dcc1, active compounds read low 1.02 | locus YCL029C, strain bik1, active compounds read low 0.999 | locus YCL061C, strain MRC1, active compounds read low 1.02 | locus YCL069W, strain vba3, active compounds read low 1.01 | locus YCR088W, strain abp1, active compounds read low 1.02 | locus YDL005C, strain med2, active compounds read low 1.02 | locus YDL035C, strain GPR1, active compounds read low 1.04 | locus YDL040C, strain nat1, active compounds read low 1.01 | locus YDL074C, strain BRE1, active compounds read low 1.04 | locus YDL101C, strain DUN1, active compounds read low 1 | locus YDL134C, strain PPH21, active compounds read low 1 | locus YDL185W, strain tfp1, active compounds read low 1 | locus YDL192W, strain arf1, active compounds read low 1.01 | locus YDR001C, strain nth1, active compounds read low 1.01 | locus YDR069C, strain doa4, active compounds read low 1.03 | locus YDR101C, strain arx1, active compounds read low 1 | locus YDR137W, strain rgp1, active compounds read low 1.05 | locus YDR159W, strain sac3, active compounds read low 1.01 | locus YDR162C, strain NBP2, active compounds read low 1.02 | locus YDR195W, strain ref2 0.98 | locus YDR297W, strain sur2, active compounds read low 1.01 | locus YDR318W, strain mcm21, active compounds read low 1.01 | locus YDR334W, strain swr1, active compounds read low 1.02 | locus YDR335W, strain msn5, active compounds read low 1.05 | locus YDR388W, active compounds read low 0.989 | locus YDR392W, strain spt3, active compounds read low 1.03 | locus YDR502C, strain sam2, active compounds read low 0.993 | locus YEL003W, strain gim4, active compounds read low 1.02 | locus YEL037C, strain rad23, active compounds read low 1.01 | locus YEL061C, strain CIN8 (second series), active compounds read low 1.02 | locus YEL061C, strain CIN8, active compounds read low 1.01 | locus YER015W, strain faa2, active compounds read low 1.02 | locus YER016W, strain bim1, active compounds read low 1.01 | locus YER110C, active compounds read low 0.995 | locus YER111C, strain swi4, active compounds read low 1.01 | locus YER155C, strain BEM2 (second series), active compounds read low 1.02 | locus YER155C, strain BEM2, active compounds read low 1 | locus YER167W, strain BCK2, active compounds read low 1.02 | locus YFR010W, strain ubp6, active compounds read low 1.01 | locus YGL078C, strain dbp3, active compounds read low 0.994 | locus YGL086W, strain mad1, active compounds read low 1 | locus YGL167C, strain pmr1, active compounds read low 1.02 | locus YGL173C, strain kem1, active compounds read low 1.01 | locus YGL227W, strain vid30, active compounds read low 1.03 | locus YGL240W, strain doc1, active compounds read low 1.04 | locus YGL248W, strain PDE1, active compounds read low 1.01 | locus YGL253W, strain hxk2, active compounds read low 1.02 | locus YGR135W, strain pre9, active compounds read low 0.981 | locus YGR252W, strain gcn5, active compounds read low 0.989 | locus YHR013C, strain ard1, active compounds read low 1.02 | locus YHR027C, strain rpn1, active compounds read low 1.02 | locus YHR030C, strain SLT2, active compounds read low 0.999 | locus YHR079C, strain IRE1 (second series), active compounds read low 1.01 | locus YHR079C, strain IRE1, active compounds read low 0.977 | locus YHR094C, strain hxt1, active compounds read low 0.995 | locus YHR129C, strain ARP1, active compounds read low 1.01 | locus YHR142W, strain chs7, active compounds read low 1.02 | locus YHR200W, strain rpn10, active compounds read low 0.987 | locus YIL066C, strain RNR3, active compounds read low 1.03 | locus YIL073C, strain SPO22, active compounds read low 1.05 | locus YIL125W, strain kgd1, active compounds read low 0.998 | locus YIR030C, strain dcg1, active compounds read low 1.01 | locus YJL092W, strain hpr5, active compounds read low 1.02 | locus YJL095W, strain BCK1 (second series), active compounds read low 1.02 | locus YJL095W, strain BCK1, active compounds read low 1 | locus YJL115W, strain asf1, active compounds read low 1.02 | locus YJL129C, strain trk1, active compounds read low 1 | locus YJL134W, strain LCB3, active compounds read low 1.01 | locus YJL154C, strain vps35, active compounds read low 1.01 | locus YJL164C, strain tpk1, active compounds read low 1.02 | locus YJL166W, strain qcr8, active compounds read low 1.01 | locus YJL168C, strain set2, active compounds read low 0.991 | locus YJL187C, strain SWE1 (second series), active compounds read low 1 | locus YJL187C, strain SWE1, active compounds read low 1 | locus YJR043C, strain POL32, active compounds read low 1.01 | locus YJR066W, strain TOR1, active compounds read low 0.906 | locus YKL009W, strain mrt4, active compounds read low 1 | locus YKL068W, active compounds read low 1.01 | locus YKL085W, strain MDH1 (second series), active compounds read low 1 | locus YKL085W, strain MDH1, active compounds read low 1 | locus YKL160W, strain elf1, active compounds read low 1.02 | locus YKL190W, strain CNB1, active compounds read low 1.01 | locus YKR001C, strain vps1, active compounds read low 0.98 | locus YKR026C, strain gcn3, active compounds read low 1.01 | locus YKR091W, strain srl3, active compounds read low 1.01 | locus YLL001W, strain dnm1, active compounds read low 1.02 | locus YLL026W, active compounds read low 1.01 | locus YLL041C, strain sdh2, active compounds read low 1 | locus YLR027C, strain aat2, active compounds read low 1.02 | locus YLR039C, strain RIC1, active compounds read low 1.03 | locus YLR058C, strain SHM2, active compounds read low 1.02 | locus YLR102C, strain apc9, active compounds read low 0.997 | locus YLR113W, strain HOG1, active compounds read low 1.04 | locus YLR221C, strain rsa3, active compounds read low 1.01 | locus YLR258W, strain gsy2, active compounds read low 1.01 | locus YLR262C, strain YPT6 (second series), active compounds read low 1 | locus YLR268W, strain sec22, active compounds read low 1.02 | locus YLR320W, strain mms22, active compounds read low 1.02 | locus YLR330W, strain CHS5, active compounds read low 1.01 | locus YLR342W, strain FKS1, active compounds read low 1.01 | locus YLR357W, strain rsc2, active compounds read low 1.02 | locus YLR370C, strain arc18, active compounds read low 1.02 | locus YLR371W, strain rom2, active compounds read low 1 | locus YLR384C, strain iki3, active compounds read low 1 | locus YLR418C, strain cdc73, active compounds read low 1.01 | locus YML016C, strain PPZ1, active compounds read low 1 | locus YML032C, strain rad52, active compounds read low 0.994 | locus YML120C, strain ndi1, active compounds read low 1.01 | locus YML124C, strain tub3, active compounds read low 1 | locus YMR058W, strain fet3, active compounds read low 1.02 | locus YMR078C, strain ctf18, active compounds read low 1 | locus YMR125W, strain sto1, active compounds read low 1.01 | locus YMR129W, active compounds read low 1 | locus YMR205C, strain PFK2, active compounds read low 1.02 | locus YMR223W, strain ubp8, active compounds read low 0.99 | locus YMR231W, strain pep5, active compounds read low 1 | locus YMR263W, strain SAP30, active compounds read low 1.01 | locus YMR307W, strain GAS1, active compounds read low 1 | locus YNL067W, strain RPL9B, active compounds read low 1 | locus YNL071W, strain lat1, active compounds read low 1.01 | locus YNL183C, strain NPR1, active compounds read low 0.938 | locus YNL209W, strain ssb2, active compounds read low 1.01 | locus YNL233W, strain BNI4, active compounds read low 1 | locus YNL248C, strain rpa49, active compounds read low 1.01 | locus YNL250W, strain rad50, active compounds read low 0.989 | locus YNL271C, strain bni1, active compounds read low 1.01 | locus YNL298W, strain CLA4, active compounds read low 1 | locus YNL307C, strain MCK1, active compounds read low 0.998 | locus YNL322C, strain KRE1 (second series), active compounds read low 1.02 | locus YNR049C, strain mso1, active compounds read low 1.02 | locus YNR052C, strain pop2, active compounds read low 0.993 | locus YOL006C, strain TOP1, active compounds read low 1.08 | locus YOL012C, strain htz1 1.19 | locus YOL147C, strain pex11, active compounds read low 1 | locus YOR001W, strain rrp6, active compounds read low 1 | locus YOR061W, strain CKA2, active compounds read low 1.03 | locus YOR069W, strain VPS5, active compounds read low 1.01 | locus YOR070C, strain gyp1, active compounds read low 1.02 | locus YOR080W, strain dia2, active compounds read low 1 | locus YOR083W, strain WHI5, active compounds read low 1.02 | locus YOR106W, strain vam3, active compounds read low 1.03 | locus YOR136W, strain idh2, active compounds read low 0.994 | locus YOR144C, strain elg1, active compounds read low 0.996 | locus YOR184W, strain ser1, active compounds read low 1.03 | locus YOR231W, strain MKK1, active compounds read low 0.989 | locus YOR265W, strain rbl2, active compounds read low 0.995 | locus YOR270C, strain vph1, active compounds read low 0.986 | locus YOR290C, strain snf2, active compounds read low 1.04 | locus YOR316C, strain cot1, active compounds read low 0.996 | locus YPL051W, strain arl3, active compounds read low 1.02 | locus YPL078C, strain atp4, active compounds read low 1.03 | locus YPL106C, strain sse1, active compounds read low 1.04 | locus YPL240C, strain hsp82, active compounds read low 1.01 | locus YPL241C, strain CIN2, active compounds read low 1.01 | locus YPL256C, strain CLN2, active compounds read low 0.979 | locus YPR119W, strain clb2, active compounds read low 1 | locus YPR141C, strain kar3, active compounds read low 1.01 | locus YPR163C, strain tif3, active compounds read low 0.996 | locus YPR167C, strain met16, active compounds read low 1 | strain wtn01, active compounds read low 1
